# Data as given in the supplement of paper PMC9135407.
# Where “and” joins values, the source holds several entries; their conditions need not be identical. Identical values can stand only once. Counter-ions that a name gives are not always drawn. Screen size: about 5,800 compounds; about 620 (11%) showed activity. The sample as a whole holds a higher share of actives than the screen did. A number with no mark means an inactive call.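 How the source made its calls: active = score above a cut-off or among the top three wells of a plate; in these data no inactive exceeds 0.85.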
# System: primary human hepatic stellate cells (donor 1)
# Test: scaled lipid accumulation score (0 = DMSO-like, 1 = nortriptyline-like); higher = stronger HSC inactivation (lipid re-accumulation), active = hit call of the paper
# Details: 48 h
# Description: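 Primary lipid accumulation screen in primary human hepatic stellate cell myofibroblasts (donor 1, passage 8) in 384-well plates. 100 nL of library compound was pin-transferred into 30 µL medium in duplicate, and cells were treated for 48 h. The 'Scaled' score combines distance from plate baseline, toxicity and reproducibility penalties, and is normalised to nortriptyline (positive) and DMSO (negative) controls on each plate. A hit is defined as scaled >0.85 or among the top 3 wells per plate.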
# [1] = library stock concentration: 1 mM
# [2] = library stock concentration: 10 mM
# [3] = library stock concentration: 3.33 mM
# [4] = library stock concentration: 80 uM
# [5] = library stock concentration: 400 uM
# [6] = library stock concentration: 2 mM
smiles,measurement,setting,value
CCCCCC(=O)/C=C/[C@H]1[C@H](O)CC(=O)[C@@H]1CCCCCCC(=O)O [15-keto Prostaglandin E1],scaled lipid accumulation score,[1],≤ 0
O=C(Nc1ccc([N+](=O)[O-])cc1O)Nc1ccccc1Br,scaled lipid accumulation score,[1],≤ 0
same,scaled lipid accumulation score,[2],0.317
O[C@@H](COc1cccc2ncccc12)CN1CCN(C2c3ccccc3[C@@H]3[C@H](c4ccccc42)C3(F)F)CC1 (some centres not stated),scaled lipid accumulation score,[3],0.206
same,scaled lipid accumulation score,[2],0.837
CCC(C)N(C)C(=O)c1cc2ccccc2c(-c2ccccc2Cl)n1 (configuration not stated),scaled lipid accumulation score,[2],0.007 and ≤ 0
CC(C)(F)C[C@H](N[C@@H](c1ccc(-c2ccc(S(C)(=O)=O)cc2)cc1)C(F)(F)F)C(=O)NC1(C#N)CC1 [Odanacatib (MK-0822)],scaled lipid accumulation score,[3],≤ 0
same,scaled lipid accumulation score,[2],≤ 0
"CC(C)CCOc1ccc(N)cc1 [CP 24,879 (hydrochloride)]",scaled lipid accumulation score,[1],≤ 0
OCCn1cc(-c2ccc3c(c2)CC/C3=N\O)c(-c2ccncc2)n1,scaled lipid accumulation score,[4],0.006
same,scaled lipid accumulation score,[5],0.086
same,scaled lipid accumulation score,[6],≤ -0.009
same,scaled lipid accumulation score,[3],0.041
same,scaled lipid accumulation score,[2],≤ 0 and ≤ -0.009
CN(C)CCOc1ccc(-c2nc(-c3ccncc3)c(-c3ccc4c(c3)CC/C4=N\O)[nH]2)cc1,scaled lipid accumulation score,[4],0.074
same,scaled lipid accumulation score,[5],0.325 and 0.619
same,scaled lipid accumulation score,[6],0.7 and 0.684
same,scaled lipid accumulation score,[2],0.476 and 0.423 and 0.307
CN(C)CCOc1ccc(-c2nc(-c3ccncc3)c(-c3ccc4c(c3)CCC4=NO)[nH]2)cc1,scaled lipid accumulation score,[3],1.06 (active)
"CCCCCC(O)CCC1C(O)CC(=O)C1CCCCCCC(=O)O (configuration not stated) [13,14-dihydro Prostaglandin E1]",scaled lipid accumulation score,[1],≤ 0
"CCCCCC(O)CCC1C(O)CC(=O)C1CCCCCCC(=O)O [13,14-dihydro-15(R)-Prostaglandin E1]",scaled lipid accumulation score,[1],≤ 0
COc1ccc(-c2nc(-c3ccc(-c4cccc(Cl)c4)o3)[nH]c2-c2ccc(OC)cc2)cc1 [Neurodazine],scaled lipid accumulation score,[1],0.352
same,scaled lipid accumulation score,[2],0.113
CC(=O)OC1CC2CCC1(C)C2(C)C (configuration not stated),scaled lipid accumulation score,[2],≤ 0
Cc1cc(C=C2C(=O)C=CC2=O)cc(C)c1O [listing 1 of 2 here],scaled lipid accumulation score,[2],0.924 (active)
Cc1cc(C=C2C(=O)C=CC2=O)cc(C)c1O [listing 2 of 2 here],scaled lipid accumulation score,[4],≤ -0.001
same,scaled lipid accumulation score,[5],≤ -0.001
same,scaled lipid accumulation score,[6],0.593
same,scaled lipid accumulation score,[3],0.464
CCCCCCCCCCCCCCCCOCC(COP(=O)(O)OCC[N+](C)(C)C)OCC (configuration not stated) [2-O-ethyl PAF C-16],scaled lipid accumulation score,[1],≤ 0
CC(=O)NC(C(=O)O)c1ccccc1 (configuration not stated),scaled lipid accumulation score,[2],≤ 0
CC(C)C(=O)Nc1ncc(-c2cc(C(F)F)nn2-c2c(Cl)cccc2Cl)s1,scaled lipid accumulation score,[2],1.1 (active)
CC(=O)Nc1ccc([C@H](C)C(=O)Nc2ncc(C(C)C)s2)cc1,scaled lipid accumulation score,[5],≤ -0.005
same,scaled lipid accumulation score,[6],0.175
same,scaled lipid accumulation score,[2],0.348
O=C(Cc1ccc(-c2ccc(OCCN3CCOCC3)cc2)cn1)NCc1ccccc1,scaled lipid accumulation score,[4],0.076
same,scaled lipid accumulation score,[5],0.268
same,scaled lipid accumulation score,[6],0.077
same,scaled lipid accumulation score,[3],0.093
same,scaled lipid accumulation score,[2],0.076 and 0.499
CC(C)(C)c1cc(NC(=O)Nc2ccc(-c3cn4c(n3)sc3cc(OCCN5CCOCC5)ccc34)cc2)no1 [Quizartinib  (AC220) (0.4 mM)],scaled lipid accumulation score,[5],≤ -0.005
CC(C)(C)c1cc(NC(=O)Nc2ccc(-c3cn4c(n3)sc3cc(OCCN5CCOCC5)ccc34)cc2)no1,scaled lipid accumulation score,[4],≤ 0
same,scaled lipid accumulation score,[5],≤ 0
same,scaled lipid accumulation score,[6],0.142
same,scaled lipid accumulation score,[2],0.292
Cc1ccc(-n2nc(C(C)(C)C)cc2NC(=O)Nc2ccc(OCCN3CCOCC3)c3ccccc23)cc1,scaled lipid accumulation score,[4],≤ -0.009
same,scaled lipid accumulation score,[5],≤ -0.009
same,scaled lipid accumulation score,[6],0.044
same,scaled lipid accumulation score,[2],≤ -0.009
CC(C)(C)c1cc(NC(=O)Nc2ccc(-c3cn4c(n3)sc3cc(OCCN5CCOCC5)ccc34)cc2)no1 [Quizartinib (AC220)] [listing 1 of 2 here],scaled lipid accumulation score,[3],0.288
CC(C)(C)c1cc(NC(=O)Nc2ccc(-c3cn4c(n3)sc3cc(OCCN5CCOCC5)ccc34)cc2)no1 [Quizartinib (AC220)] [listing 2 of 2 here],scaled lipid accumulation score,[2],1.15 (active)
CC(C)(C)c1cc(NC(=O)Nc2ccc(-c3cn4c(n3)sc3cc(OCCN5CCOCC5)ccc34)cc2)no1 [Quizartinib  (AC220) (10 mM)],scaled lipid accumulation score,[2],1.7 (active)
Cc1ccc(-n2nc(C(C)(C)C)cc2NC(=O)Nc2ccc(OCCN3CCOCC3)c3ccccc23)cc1 [BIRB 796 (Doramapimod)],scaled lipid accumulation score,[3],0.017
same,scaled lipid accumulation score,[2],≤ 0
CC(C)(C)c1cc(NC(=O)Nc2ccc(-c3cn4c(n3)sc3cc(OCCN5CCOCC5)ccc34)cc2)no1 [Quizartinib  (AC220) (2 mM)],scaled lipid accumulation score,[6],1.02 (active)
"C=C1CCC(O)C/C1=C\C=C1\CCCC2(C)C1CCC2C(C)CCC(O)C(C)(C)O (configuration not stated) [24,25-Dihydroxyvitamin D3]",scaled lipid accumulation score,[1],0.016
O=C(O)CCC/C=C\C[C@H]1C(=O)C[C@@H](O)[C@@H]1/C=C/[C@@H](O)COc1ccccc1 [16-phenoxy tetranor Prostaglandin E2],scaled lipid accumulation score,[1],≤ 0
CCCCCCCCCCCCCCCCCCCCCCCC(=O)NCCS(=O)(=O)O [N-Lignoceroyl Taurine],scaled lipid accumulation score,[1],0.009
CCCCCC(O)C=CC1C(O)CC(O)C1CC=CCCCC(=O)O (stereo not drawn) [8-epi-Prostaglandin F2a],scaled lipid accumulation score,[1],≤ -0.021
O=C(Cc1ccccc1)Nc1nc2ccc(Cl)cc2c2nc(-c3ccco3)nn12,scaled lipid accumulation score,[2],0.596
CC(C)NC[C@@H](C(=O)N1CCN(c2ncnc3c2[C@H](C)C[C@H]3O)CC1)c1ccc(Cl)cc1 [listing 1 of 2 here],scaled lipid accumulation score,[2],0.881 (active)
CC(C)NC[C@@H](C(=O)N1CCN(c2ncnc3c2[C@H](C)C[C@H]3O)CC1)c1ccc(Cl)cc1 [listing 2 of 2 here],scaled lipid accumulation score,[4],≤ -0.016
same,scaled lipid accumulation score,[5],≤ -0.016
same,scaled lipid accumulation score,[6],0.083
same,scaled lipid accumulation score,[3],0.174
same,scaled lipid accumulation score,[2],0.257
"CCCCCCCC/C=C\CCCCCCCC(=O)OCC(CO)OC(=O)CCCCCCC/C=C\CCCCCCCC (configuration not stated) [1,2-Dioleoyl-glycerol (18:1)]",scaled lipid accumulation score,[1],0.004
